This note sets out measurements from PubChem BioAssay AID588453 (National Center for Advancing Translational Sciences (NCATS), 2011).

Hit rate of the full screen: of about 390,000 compounds, about 4,000 (1%) were called active. Where a call stands in place of a potency, no number is given. About 4% were inconclusive and are not listed. Only a selection was taken, and actives are over-represented in it overall. Unmarked numbers belong to inactive results. Calls come from the whole dose curve; as a rule, active = well fitted inhibition curve with a large enough effect; inconclusive = small, poorly fitted or top-dose-only effect; inactive = no such curve, though single readings can be large or run the other way.
Potency is the fitted concentration of half-maximal effect.

Chain of Thioredoxin reductase 1, cytoplasmic (Rattus norvegicus) (O89049 whole entry, looked up): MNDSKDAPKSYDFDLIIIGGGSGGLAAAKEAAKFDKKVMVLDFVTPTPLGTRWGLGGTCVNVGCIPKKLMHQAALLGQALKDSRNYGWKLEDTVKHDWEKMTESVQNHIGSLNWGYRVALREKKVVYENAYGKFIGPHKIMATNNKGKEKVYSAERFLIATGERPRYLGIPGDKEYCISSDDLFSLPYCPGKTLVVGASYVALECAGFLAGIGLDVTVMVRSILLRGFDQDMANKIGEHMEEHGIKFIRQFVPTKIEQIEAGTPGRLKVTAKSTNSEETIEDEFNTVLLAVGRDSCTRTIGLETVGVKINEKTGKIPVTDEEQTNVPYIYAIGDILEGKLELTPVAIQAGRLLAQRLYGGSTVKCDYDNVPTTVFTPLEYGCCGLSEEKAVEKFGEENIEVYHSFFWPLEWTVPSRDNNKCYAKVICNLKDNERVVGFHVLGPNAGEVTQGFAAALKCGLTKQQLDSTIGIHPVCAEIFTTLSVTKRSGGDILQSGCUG

The target in the assay is Thioredoxin reductase 1, cytoplasmic (Rattus norvegicus) (UniProt O89049). Nature of the assay: qHTS Assay for Inhibitors of Mammalian Selenoprotein Thioredoxin Reductase 1 (TrxR1): qHTS. Note: nearly all actives have a fitted effect of over 65% in size. The following applies: recombinant rTrxR1, NADPH fluorescence consumption, selenite substrate; series mostly up to 114 µM. Summed up:
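Rat TrxR1 (90 nM in the dispensed reagent) was pre-reduced with 400 uM NADPH for 5 min at room temperature, then incubated with compound for 15 min. After 400 uM selenite was added, NADPH fluorescence (Ex 340/Em 450 nm) was followed for 8 min.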
For orientation: In qHTS, concentration-response curves come from the screen itself.
With `CCCN(CCC)c1c([N+](=O)[O-])c(=O)oc2ccccc12`, the Potency entry is “inactive”.

Regarding `Cc1ccc(-c2cc(C(F)(F)F)c(C#N)c(SCC(=O)Nc3ccccc3)n2)cc1`, the Potency result was “inactive”.

Consider `Cc1ccc(-c2c3c(=O)n(C)c(=O)n(C)c3cn2-n2cnnc2)cc1`, for which the Potency is 50.1 µM (active).

In the case of `CCc1ccccc1NC(=O)CSc1nc(C)c(C(=O)Nc2ccccc2)c(-c2ccc(Cl)cc2)c1C#N`, the Potency result was “inactive”.

As for `CCc1nn(CC(=O)Nc2cc(C)cc(C)c2)c(=O)c2cc3sccc3n12`, the Potency result was “inactive”.

Turning to `O=C(NC(Cc1ccccc1)C(=O)O)/C(=C\c1ccccc1)NC(=O)c1ccco1` (centres undefined), the Potency result was “inactive”.

On to `Cc1ccccc1-c1nc(CS(=O)(=O)CC(=O)NC(C)c2ccccc2)c(C)o1` (centres undefined), for which the Potency result was “inactive”.

`CCOC(=O)c1ccc(NC(=O)C2CC(=O)NC(=Nc3ccc(C)c(C)c3)S2)cc1` (centres undefined): the Potency result is “inactive”.

Regarding `CSc1n[nH]c(-c2ccco2)n1`, the Potency result was “inactive”.

With `O=[N+]([O-])c1cc(-c2nc(-c3ccccc3)no2)ccc1NCc1ccco1`, the Potency result is “inactive”.

`COc1cccc(CNC(=O)Cn2c(=O)c3cccn3c3ccc(F)cc32)c1OC`: the Potency entry is “inactive”.

For the molecule `COc1ccc(C(CCN2CCOCC2)c2c(OC)cc(OC)c3c2OC(=O)CC3c2ccc(OC)cc2)cc1` (centres undefined), the Potency result was “inactive”.

For the molecule `CCOc1ccc(N(Cc2ccccc2)C(=O)c2nc(SCC)ncc2Cl)cc1`, the Potency entry is “inactive”.

In the case of `CCC(C)N(c1ccc(/C=C/c2ccnc3ccccc23)cc1)C(C)CC` (centres undefined), the Potency entry was “inactive”.

Turning to `C[n+]1ccccc1C1CCCC/C1=N\Nc1ccc([N+](=O)[O-])cc1[N+](=O)[O-]` (centres undefined), the Potency entry is “inactive”.

`COc1ccc(C(=O)C2CCCN(S(=O)(=O)c3cccc(C)c3)C2)c(C)c1` (centres undefined): the Potency entry was “inactive”.

Take `CCOc1ccc(NC(=O)CN(Cc2ccccc2)S(=O)(=O)c2ccc(Cl)cc2)cc1`: the Potency entry is “inactive”.

As to `CCOC(=O)c1cnc2[nH]c3ccccc3n2c1=O`, the Potency was 44.7 µM (active).

In the case of `Cc1ccc2ccc3c(c2n1)NS(=O)(=O)c1ccccc1-3`, the Potency entry was “inactive”.

Regarding `C=CCNC(=O)c1ccc2nc(-c3ccco3)c(-c3ccco3)nc2c1`, the Potency is 7.94 µM (active).

As to `COc1cc(NC(=O)c2nc3ccccc3nc2C)cc(OC)c1OC`, the Potency result was “inactive”.

As to `COc1cccc(-c2nc(S(=O)(=O)c3ccc(C)cc3)c(NCc3ccccc3)o2)c1`, the Potency entry is “inactive”.

`COc1ccc(S(=O)(=O)Nc2cccc3cccnc23)c(N)c1`: the Potency entry was “inactive”.

Take `COC(=O)C(CC(=O)Nc1cc(C)ccc1C)Nc1ccccc1OC` (centres undefined): the Potency entry is “inactive”.

As for `COc1cccc(CNC(=O)C(=O)NCC(c2cccs2)S(=O)(=O)c2ccccc2)c1` (centres undefined), the Potency result is “inactive”.

As to `COc1ccc(C(=O)COC(=O)COc2ccc(C)c(C)c2)cc1`, the Potency entry was “inactive”.

In the case of `COc1cc(OC)cc(C(=O)Nc2ccc(-c3nc4ccccc4o3)c(O)c2)c1`, the Potency is 28.2 µM (active).

Consider `COc1ccccc1-c1noc(CSc2nnc(-c3ccccc3)n2-c2ccc(C)c(C)c2)n1`, for which the Potency result is “inactive”.

For `COc1ccccc1/C=C/c1nc(C#N)c(NC(C)c2ccccc2)o1` (centres undefined), the Potency result is “inactive”.

In the case of `O=C(CSc1oc(-c2ccc(F)cc2)nc1S(=O)(=O)c1ccc(Br)cc1)NC1CCCCC1`, the Potency result was “inactive”.

`COC1=CC(=O)OC(c2ccc(OC)cc2)C1` (centres undefined): the Potency result is “inactive”.

Take `O=C(NCCN1CCN(C(=O)c2cccc([N+](=O)[O-])c2)CC1)C(=O)NCc1ccc(Cl)cc1`: the Potency entry was “inactive”.

`Oc1ccc(Cn2cc[nH]c2=S)cc1`: the Potency result was “inactive”.

Regarding `COc1cccc(C(=O)Nc2ccc3oc(-c4ccc5ccccc5c4)nc3c2)c1`, the Potency result is “inactive”.

For `Cn1c(=O)c([N+](=O)[O-])c(Oc2ccccc2)c2ccccc21`, the Potency was 2.24 µM (active).

Take `Cc1ccc(Cl)cc1N(C)C(=O)C1CCCN(c2ncnc3onc(-c4ccc(F)cc4)c23)C1` (centres undefined): the Potency result was “inactive”.

For `NS(=O)(=O)c1cccc(NC(=O)COC(=O)/C=C/c2ccco2)c1`, the Potency result was “inactive”.

Take `O=C(O)CCc1cccnc1`: the Potency entry is “inactive”.

With `COCCNc1nnc(SCC(=O)NNC(=O)c2ccco2)s1`, the Potency result is “inactive”.

With `Cc1cc[n+](C2CCCCC2)cc1`, the Potency entry was “inactive”.

As to `Cc1ccc(NS(=O)(=O)c2ccc3c(c2)CC(=O)N3)cc1Cl`, the Potency entry is “inactive”.

Turning to `Cc1cc(C)nc(NC(=O)Nc2ccccc2C(F)(F)F)n1`, the Potency result was “inactive”.

Take `CC(C)Cn1c(=O)c2ccccc2n2c(-c3cccc(Cl)c3)nnc12`: the Potency entry was “inactive”.

As to `Cc1ccc(-c2nc(S(=O)(=O)c3ccc(C)cc3)c(N3CCCCCC3)o2)cc1`, the Potency entry was “inactive”.

Turning to `Nc1ncnc2c1c(I)cn2[C@@H]1C[C@H](N)[C@@H](O)[C@H]1O`, the Potency result was “inactive”.

On to `C=Cc1ccc(Cn2c(C(=O)OC)cc3sc(C)cc32)cc1`, for which the Potency entry was “inactive”.

Take `C/[N+]([O-])=C\c1ccc([N+](=O)[O-])o1`: the Potency was 11.2 µM (active).

Regarding `CCOc1ccc(NC(=S)NC(=O)/C=C/c2ccc(OC)cc2)c([N+](=O)[O-])c1`, the Potency result is “inactive”.

Turning to `OCC(CO)(CO)NCc1ccc(-c2ccccc2)cc1`, the Potency entry is “inactive”.

Consider `CC(C)c1ccc(NC(=O)CN(C)S(=O)(=O)c2ccc3c(c2)c(=O)n(C)c(=O)n3C)cc1`, for which the Potency result was “inactive”.

For `O=C(COC(=O)[C@H](Cc1ccccc1)NC(=O)c1cccs1)Nc1cc(F)ccc1F`, the Potency entry was “inactive”.

With `COc1ccc(-c2nc(CS(=O)CC(=O)NCc3ccccn3)c(C)o2)cc1` (centres undefined), the Potency is 7.08 µM (active).

Regarding `O=C(Nc1ccccc1)/C(=C\c1ccco1)NC(=O)c1ccco1`, the Potency is 50.1 µM (active).

For `COc1ccc(-c2nc3sc(CCNS(=O)(=O)c4ccc(F)c(C)c4)c(C)n3n2)cc1`, the Potency entry was “inactive”.

For `Cc1cc(N2CCN(c3cccc(C(F)(F)F)c3)CC2)n2nc(-c3ccccc3)nc2n1`, the Potency entry is “inactive”.

With `COc1ccc(N2CCN(C(=O)C3CCCN(C(=O)c4cc5sccc5n4C)C3)CC2)cc1` (centres undefined), the Potency result is “inactive”.

In the case of `Cc1cccc(NC(=O)c2nc(S(=O)(=O)Cc3ccccc3)ncc2Cl)c1`, the Potency was 5.62 µM (active).

Turning to `COc1cc(NC(=O)c2noc3c2CSc2ccccc2-3)cc(OC)c1OC`, the Potency was 14.1 µM (active).

Take `COc1ccc(NC(=O)C(c2ccccc2)N2Cc3ccccc3C2=O)cc1` (centres undefined): the Potency entry was “inactive”.

On to `O=C(NCCCN1CCN(c2cccc(Cl)c2)CC1)c1nnc(Cc2ccc(F)cc2Cl)o1`, for which the Potency result is “inactive”.

For the molecule `Cc1cccc(CSc2nc3ccncc3n2CC(=O)N(C)C2CCCCC2)c1`, the Potency result was “inactive”.

Take `CC(C)c1ccc(C2C(C(=O)c3ccco3)=C(O)C(=O)N2CC2CCCO2)cc1` (centres undefined): the Potency result was “inactive”.

Turning to `CC(=O)OCC(NC(=O)C(Cc1ccccc1)NC(=O)OC(C)(C)C)C1OC(n2ccc(=O)[nH]c2=O)C(OC(C)=O)C1OC(C)=O` (centres undefined), the Potency entry was “inactive”.

Regarding `CN(C)C1=C2C=CC=CC2/C(=C2/C=Cc3ccccc32)C=C1` (centres undefined), the Potency result was “inactive”.

Take `Cc1ccc(NC(=O)CN2c3ccccc3S(=O)(=O)c3ccccc32)cc1F`: the Potency result was “inactive”.

Take `Cc1cc(-c2ccc(C)c(S(=O)(=O)N3c4ccccc4CC3C)c2)on1` (centres undefined): the Potency result was “inactive”.

Regarding `O=[N+]([O-])c1ccc(N/N=C2/CCCCC2c2ccccn2)c([N+](=O)[O-])c1` (centres undefined), the Potency was 3.55 µM (active).

`Cc1ccc(/C([O-])=C(/C(=S)NCc2ccco2)[n+]2ccccc2)cc1[N+](=O)[O-]`: the Potency was 56.2 µM (active).

As to `Cc1ccc(S(=O)(=O)c2cn(Cc3ccccc3)c3cc(N4CCCC4)c(F)cc3c2=O)c(C)c1`, the Potency result was “inactive”.

As for `c1ccc(C2c3[nH]c4ccccc4c3CCN2Cc2cccn2-c2cccnc2)nc1` (centres undefined), the Potency is 50.1 µM (active).

For the molecule `CCCn1c(=O)c2[nH]c(-c3ccc(OCC(=O)NCCN)cc3)nc2n(CCC)c1=O`, the Potency result was “inactive”.

Regarding `CC(=O)Nc1ccc(S(=O)(=O)N2N=NC3C2C2CC4C3(CN(C(=O)OC(C)(C)C)S4(=O)=O)O2)cc1` (centres undefined), the Potency entry was “inactive”.

With `CN(C)c1cc2c(Nc3ccc4c(cnn4Cc4ccccc4)c3)ncnc2cn1`, the Potency entry was “inactive”.

Consider `COc1ccc([N+](=O)[O-])cc1NC(=O)COC(=O)/C=C/c1ccco1`, for which the Potency result is “inactive”.

With `CCn1c(SC)nc(O)c(C(c2ccc(OC)c(O)c2)c2c(O)nc(SC)n(CC)c2=O)c1=O`, the Potency was 50.1 µM (active).

On to `O=C(Nc1ccccc1C(F)(F)F)c1nc(S(=O)(=O)Cc2ccccc2F)ncc1Cl`, for which the Potency is 2.82 µM (active).

Consider `CCN(CC)/[N+]([O-])=N/OCOC(=O)Cc1c(C)n(C(=O)c2ccc(Cl)cc2)c2ccc(OC)cc12`, for which the activity change, negative = inhibition was 13.3% [at 0.457 µM].

On to `COc1cc2[nH]c(=S)n(Cc3ccc(C)o3)c(=O)c2cc1OC`, for which the Potency is 8.91 µM (active).

For the molecule `COc1cc2nc(C#Cc3nc4cc(OC)c(OC)cc4[nH]3)[nH]c2cc1OC`, the Potency entry was “inactive”.

For the molecule `COc1ccccc1NC(=O)COC(=O)COc1ccccc1F`, the Potency result was “inactive”.

For `Cc1nccc(-c2ccc(-n3c(C)ccc3C)cc2)n1`, the Potency was 79.4 µM (active).

As for `CC1CCN(C(=O)c2ccc(S(=O)(=O)Cc3cc(F)ccc3F)c([N+](=O)[O-])c2)CC1`, the Potency was 10 µM (active).

As to `CCOc1ccccc1NC(=O)C1CCCN(S(=O)(=O)c2cn(C)cn2)C1` (centres undefined), the Potency result is “inactive”.

Consider `Cc1ccc2nc(CNC(=O)c3ccccc3)[nH]c2c1`, for which the Potency entry is “inactive”.

For `C/C(=N\Nc1cccc(C(=O)O)c1)c1ccc2c(c1)Nc1ccccc1S2`, the Potency result was “inactive”.

For `Cc1cccc(-c2nc(CS(=O)CC(=O)NC(C)CCc3ccccc3)c(C)o2)c1` (centres undefined), the Potency is 17.8 µM (active).

Consider `CCc1ccc(S(=O)(=O)Nc2ccc(C)c(NS(C)(=O)=O)c2)cc1`, for which the Potency entry was “inactive”.

In the case of `CC(C)CCN(C(=O)Nc1ccc(Cl)c(Cl)c1)C(C)c1cccs1` (centres undefined), the Potency result is “inactive”.

On to `Cc1ccsc1CN(C(=O)c1oc2ccc(Br)cc2c1C)C1CCS(=O)(=O)C1` (centres undefined), for which the Potency result is “inactive”.

As to `COc1ccccc1-n1c(=S)[nH]c2c(sc(=S)n2-c2ccc(C)cc2C)c1=O`, the Potency entry was “inactive”.

For the molecule `Cc1ccc(N(CC(=O)NCC(C)c2ccccc2)S(=O)(=O)N(C)C)cc1` (centres undefined), the Potency entry is “inactive”.

Take `CCOc1ccc(CNC(=O)c2ccc(CS(=O)c3ccccc3)o2)cc1` (centres undefined): the Potency result was “inactive”.

As to `Clc1ccccc1CSc1nnc(-c2ccco2)c(-c2ccco2)n1`, the Potency was 5.01 µM (active).

As for `CCOc1ccc(C(CC(=O)O)NC(=O)COc2ccccc2)cc1` (centres undefined), the Potency entry was “inactive”.

As for `O=c1[nH]c2cc(Br)ccc2n2cccc12`, the Potency entry is “inactive”.

As to `CSc1nc(-c2ccc(F)cc2)nc2c1Cc1c(CO)cnc(C)c1O2`, the Potency result was “inactive”.

In the case of `CC(C)(C)n1nnnc1C(c1ccc2ncccc2c1)N1CCSCC1` (centres undefined), the Potency entry is “inactive”.

Take `COc1ccc(-c2cc(-c3nc(-c4cc(OC)c(OC)c(OC)c4)no3)[nH]n2)c(OC)c1`: the Potency result was “inactive”.

For `O=c1cc(-c2ccccc2)[nH]c2nc(Cl)ccc12`, the Potency result was “inactive”.
